Assay results reported in PubChem BioAssay (Tox21).
Inconclusive results are not listed. Activity calls are given as the source filed them. The call rests on the fitted dose curve.

Columns and labels:
[1] = target: Acetylcholinesterase (Homo sapiens) (UniProt P22303); assay: Acetylcholinesterase (AChE) small molecule antagonists: colormetric cell-based qHTS assay (AID 1347395); conditions: SH-SY5Y cells AChE activity, colorimetric (Ellman); series mostly up to 115 µM; further: nearly all actives have a fitted effect of over 30% in size
Sequence of Acetylcholinesterase (Homo sapiens) (P22303 whole entry, looked up): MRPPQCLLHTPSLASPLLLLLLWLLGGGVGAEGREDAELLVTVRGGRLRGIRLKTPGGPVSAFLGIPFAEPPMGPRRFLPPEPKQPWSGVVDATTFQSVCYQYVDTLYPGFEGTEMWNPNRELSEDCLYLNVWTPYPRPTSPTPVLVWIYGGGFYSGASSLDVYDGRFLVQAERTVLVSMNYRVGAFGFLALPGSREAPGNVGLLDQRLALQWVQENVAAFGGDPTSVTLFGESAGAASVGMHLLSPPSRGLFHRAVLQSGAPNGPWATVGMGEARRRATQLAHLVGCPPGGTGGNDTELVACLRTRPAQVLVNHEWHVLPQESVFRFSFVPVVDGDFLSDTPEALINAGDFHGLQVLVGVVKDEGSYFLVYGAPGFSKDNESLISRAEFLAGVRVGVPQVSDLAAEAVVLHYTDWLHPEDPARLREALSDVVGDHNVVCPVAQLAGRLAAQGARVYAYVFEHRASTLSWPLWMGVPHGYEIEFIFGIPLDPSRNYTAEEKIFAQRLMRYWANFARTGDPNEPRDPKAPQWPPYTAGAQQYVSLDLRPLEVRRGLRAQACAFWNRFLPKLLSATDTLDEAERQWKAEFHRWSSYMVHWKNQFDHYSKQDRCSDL
How it was run: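 AChE inhibition read colorimetrically via DTNB–thiocholine in SH-SY5Y cells. Compound 30 min, substrate 90 min, both 37 C.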

[2] = target: Acetylcholinesterase (Homo sapiens) (UniProt P22303); assay: Acetylcholinesterase (AChE) small molecule antagonists: enzyme-based qHTS assay (AID 1347397); conditions: Potency: AChE enzyme activity inhibition; outcome: AChE enzyme activity inhibition; series mostly up to 115 µM; further: nearly all actives have a fitted effect of over 55% in size
How it was run: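 In this quantitative HTS, compounds from the Tox21 10K collection were preincubated 30 min at ambient temperature with recombinant human AChE dispensed at 50 mU/mL. Hydrolysis of acetylthiocholine was then followed for 10 min by DTNB colour development.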

[3] = target: Acetylcholinesterase (Homo sapiens) (UniProt P22303); assay: Acetylcholinesterase (AChE) small molecule antagonists: fluorescence cell-based qHTS assay (AID 1347398); conditions: SH-SY5Y cells; Potency: AChE activity; outcome: AChE activity; series mostly up to 115 µM; further: nearly all actives have a fitted effect of over 50% in size
How it was run: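 Cells (SH-SY5Y) attached overnight, were dosed with compound or DMSO vehicle for 30 min at 37 C, and then incubated 40 min at room temperature with acetylthiocholine and Thiolite Green; green fluorescence indexed AChE activity.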

[4] = target: Acetylcholinesterase (Homo sapiens) (UniProt P22303); assay: Acetylcholinesterase (AChE) small molecule antagonists: enzyme-based qHTS assay with human liver microsomes (AID 1347399); conditions: Potency: qHTS inhibition; outcome: qHTS inhibition; series mostly up to 115 µM; further: nearly all actives have a fitted effect of over 60% in size
How it was run: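 Recombinant human AChE (50 mU/mL in the enzyme mix) and human liver microsomes (0.25 mg/mL final) were preincubated with compound and NADPH (0.25 mg/mL final) for 30 min at 37 C. Acetylthiocholine/DTNB was then added; thiocholine was read colorimetrically after 10 min at room temperature.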

Measured: Potency

Nc1ccc(F)cc1
inactive: [1] | [2] | [3] | [4]

COC(=O)CS
inactive: [1] | [2] | [3] | [4]

CNCCO
inactive: [1] | [2] | [3] | [4]

O=C(OCCN1CCOCC1)c1cccnc1Nc1cccc(C(F)(F)F)c1
inactive: [1] | [2] | [3] | [4]

CCN(CC)CCNC(=O)COc1ccc(Cl)cc1
inactive: [1] | [2] | [3] | [4]

O=Cc1cc(O)ccc1Br
inactive: [1] | [2] | [3] | [4]

CCC(C)NC(N)=O (stereo unspecified)
inactive: [1] | [2] | [3] | [4]

COC(=O)NCCC[Si](OC)(OC)OC
inactive: [1] | [2] | [3] | [4]

CCCCCCC(=O)OCC
inactive: [1] | [2] | [3] | [4]

OC(CCN1CCCCC1)(c1ccccc1)C1CC2C=CC1C2 (stereo unspecified)
inactive: [1] | [2] | [3] | [4]

Cc1ccc(CO)cc1
inactive: [1] | [2] | [3] | [4]

OCC(F)(F)F
inactive: [1] | [2] | [3] | [4]

COc1ccnc(CS(=O)c2nc3cc(OC(F)F)ccc3[nH]2)c1OC (stereo unspecified)
inactive: [1] | [2] | [3] | [4]

COc1ccc(C(=O)Nc2nc3ccccc3c(NCc3ccccc3)c2C#N)cc1
inactive: [1] | [2] | [3] | [4]

COc1ccc(S(=O)(=O)N2c3ccc(Cl)cc3[C@@](O)(c3ccccc3Cl)[C@H]2C(=O)N2CCC[C@@H]2C(N)=O)cc1OC
inactive: [1] | [2] | [3] | [4]

CCOC(=O)c1ccc(O)c(O)c1
inactive: [1] | [2] | [3] | [4]

COc1ccc(/C=C/c2cc(OC)cc(=O)o2)cc1
inactive: [1] | [2] | [3] | [4]

CC(C)(C)c1ccccc1
inactive: [1] | [2] | [3] | [4]

CCCC(=O)O[C@]1(C(=O)CCl)[C@@H](C)C[C@H]2[C@@H]3CCC4=CC(=O)C=C[C@]4(C)[C@@]3(F)C(=O)C[C@@]21C
inactive: [1] | [2] | [3] | [4]

CCCC(=O)OCC
inactive: [1] | [2] | [3] | [4]

CCCCCCCCc1ccc(Nc2ccc(CCCCCCCC)cc2)cc1
inactive: [1] | [2] | [3] | [4]

C=CCCC(=O)O
inactive: [1] | [2] | [3] | [4]

CNCc1cc(F)ccc1Oc1ccc(Cl)c(Cl)c1
inactive: [1] | [2] | [3] | [4]

O=C1CCCCO1
inactive: [1] | [2] | [3] | [4]

C/C(=N\[Si](C)(C)C)O[Si](C)(C)C
inactive: [1] | [2] | [3] | [4]

CCOC(=O)Nc1ccc2c(c1)N(C(=O)CCN1CCOCC1)c1ccccc1S2
inactive: [1] | [2] | [3] | [4]

CC(C)c1cccc(C(C)C)c1NC(=O)NS(=O)(=O)c1cc(C(C)(C)O)co1
inactive: [1] | [2] | [3] | [4]

O=C(Nc1ccccc1)c1ccccc1O
inactive: [1] | [2] | [3] | [4]

CC[C@H](NC(=O)c1cc(F)ccc1NS(=O)(=O)c1cccc2cccnc12)c1ccccc1
inactive: [1] | [2] | [3] | [4]

Cc1cccc2nccnc12
inactive: [1] | [2] | [3] | [4]

COC(=O)CC#N
inactive: [1] | [2] | [3] | [4]

O=c1[nH]sc2ccccc12
inactive: [1] | [2] | [3] | [4]

COc1cccc(OC)c1
inactive: [1] | [2] | [3] | [4]

Cc1cccc(CN2CCN(C(c3ccccc3)c3ccc(Cl)cc3)CC2)c1 (stereo unspecified)
inactive: [1] | [2] | [3] | [4]

C=CC(C)=CCC=C(C)C
inactive: [1] | [2] | [3] | [4]

COc1ccccc1N1CCN(CC(O)COc2cc(OC)c(OC)c(OC)c2)CC1 (stereo unspecified)
inactive: [1] | [2] | [3] | [4]

C=CC(=O)O[C@H]1C[C@@H]2CC[C@@]1(C)C2(C)C
inactive: [1] | [2] | [3] | [4]

CC1=C(CC=O)C(C)(C)CCC1
inactive: [1] | [2] | [3] | [4]

COC(=O)C(C)(C)C
inactive: [1] | [2] | [3] | [4]
